KB-3-1 tox: KB-3-1 parental cell cytotoxicity. KB-3-1 viability, CellTiter-Glo ATP luminescence, 72 h. Potency, µM (series often up to 46.1 µM), actives largely listed as cytotoxic. actives 1.4% (n = 400,000). AID 1347075; note: % is set by controls: 0 for no effect and ±100 for the full control effect; nearly all actives have a fitted effect of over 60% in size
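Viability of parental KB-3-1 cells, measured by CellTiter-Glo luminescence, followed a 72 h incubation at 37 °C with pinned compounds in phenol-red-free DMEM containing 10% FBS.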
KB-V1 cytotox: kills drug-selected multidrug resistant KB-V1 cells; KB-V1 MDR cells viability, CellTiter-Glo, 72 h; Potency, µM (series often up to 46.1 µM), usual class: cytotoxic; actives 3.4% (n = 400,000); AID 1347076; note: % is set by controls: 0 for no effect and ±100 for the full control effect; nearly all actives have a fitted effect of over 60% in size
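Cytotoxicity via CellTiter-Glo luminescence after 72 h compound exposure at 37 degrees C. Cells: drug-selected KB-V1 line, DMEM phenol-red free plus 10% FBS. Compounds tested at multiple concentrations; normalized data fitted to concentration-effect curves.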
12-LOX inh: inhibitors of human 12S-lipoxygenase ALOX12 | P18054 | purified 12hLO, xylenol orange hydroperoxide absorbance | Potency, µM (series often up to 108 µM), for the others: at the top dose activity change, negative = inhibition, hits mostly inhibitors | actives 1.1% (n = 580,000) | AID 1671190; note: % is set by controls: 0 for no effect and ±100 for the full control effect
Target sequence (P18054 whole entry, looked up): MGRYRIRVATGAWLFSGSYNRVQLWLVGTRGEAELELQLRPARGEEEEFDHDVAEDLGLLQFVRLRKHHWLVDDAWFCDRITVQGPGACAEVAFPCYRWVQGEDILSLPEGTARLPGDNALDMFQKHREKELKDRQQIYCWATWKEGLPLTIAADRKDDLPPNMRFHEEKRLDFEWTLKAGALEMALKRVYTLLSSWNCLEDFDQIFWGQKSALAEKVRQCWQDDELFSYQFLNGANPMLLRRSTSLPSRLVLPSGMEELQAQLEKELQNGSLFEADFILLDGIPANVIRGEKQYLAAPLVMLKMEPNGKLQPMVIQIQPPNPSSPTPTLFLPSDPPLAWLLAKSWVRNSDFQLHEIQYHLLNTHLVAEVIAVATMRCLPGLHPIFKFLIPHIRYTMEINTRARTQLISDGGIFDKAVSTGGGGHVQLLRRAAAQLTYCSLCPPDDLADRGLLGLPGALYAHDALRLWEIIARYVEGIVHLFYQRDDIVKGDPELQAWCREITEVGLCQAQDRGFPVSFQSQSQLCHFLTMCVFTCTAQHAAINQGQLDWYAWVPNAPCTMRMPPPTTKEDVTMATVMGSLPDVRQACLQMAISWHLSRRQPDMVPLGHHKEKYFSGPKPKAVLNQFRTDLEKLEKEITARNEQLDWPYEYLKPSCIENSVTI
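Hydroperoxide product was detected by ferrous iron/xylenol orange as the 573 to 405 nm absorbance ratio. Arachidonic acid at 40 uM (final) was turned over for 30 min at room temperature by 150 nM human 12hLO, pH 7.0 Hepes buffer, after 15 min compound preincubation.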
MCF10A rerep: induces DNA re-replication in MCF 10a normal breast cells | MCF 10A DNA re-replication, Hoechst nuclear intensity, 48 h | Potency, µM (doses to about 46.1 µM), for inactives: at the top dose activity, positive = re-replication, usual class: activators | actives 2.9% (n = 350,000); note: % of control where 0% means no effect; nearly all actives have a fitted effect of over 50% in size
SW480 rereplic: DNA re-replication induction in SW480 cells; actives 1.8% (n = 340,000); AID 624297; SW480 DNA re-replication, Hoechst DNA content imaging, 48 h; Potency, µM (series often up to 46.1 µM), for the others: at the top dose re-replication activation, usual class: activators; note: % of control where 0% means no effect; nearly all actives have a fitted effect of over 55% in size
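Cells (250 per well) received 23 nL compound or DMSO by pin tool and were kept 48 hr at 37 C, 5% CO2. Nuclei were then stained with Hoechst for 40 min and scanned for DNA content.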
PINK1 expr mod: changes PINK1 expression | Potency, µM (series often up to 76.6 µM), for the others: at the top dose activation (PINK1 increase), actives largely listed as activators | PINK1 immunofluorescence, high-content cytometry, 24 h | actives 0.2% (n = 410,000) | AID 624263; active = well fitted activation curve with a large enough effect; inconclusive = small, poorly fitted or top-dose-only effect; cell line not stated here; note: % of control where 0% means no effect; nearly all actives have a fitted effect of over 65% in size
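Stable cell line treated 24 h with compounds at 5 concentrations (CCCP controls), then fixed and immunostained for PINK1 plus nuclear and cell stains; PINK1 immunofluorescence quantified by laser-scanning microplate cytometry.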
The depositor's hits bear a star; i = inactive; ? = inconclusive; / = no result shown; ! = a repeat was not active; [ ] = another dose, or the depositor's remark. An excerpt weighted towards active compounds, which were near 5.8% of everything screened. Unless noted, calls come from the whole dose curve; as a rule, active = well fitted curve in the direction sought with a large enough effect; inconclusive = small, poorly fitted or top-dose-only effect, or another doubt; inactive = no such curve, though single readings can be large; an effect the other way counts as inactive or inconclusive. Potency is the fitted concentration of half-maximal effect.

SMILES	KB-3-1 tox	KB-V1 cytotox	12-LOX inh	MCF10A rerep	SW480 rereplic	PINK1 expr mod
CCCc1nn(C)c(C(=O)Nc2ccc3ccccc3c2)c1Cl	i	i	9%	15%	-3%	11%
O=C(Nc1oc2ccc(Cl)cc2c(=O)c1-c1ccc2c(c1)OCO2)c1ccccc1	/	/	-2%	/	/	/
Cc1ccc2cc(C(c3nnnn3CC3CCCO3)N3CCCC4(CCCCC4)C3)c(=O)[nH]c2c1 (stereo unspecified)	i	15µM*	?	-7%	-2%	6%
CC1CCCCN1CCCNc1nc(-c2ccncc2)nc2ccccc12 (stereo unspecified)	/	/	-18%	/	/	/
c1ccc(-c2nnc3sc(-c4cc5ccccc5o4)nn23)cc1	i	i	5%	18µM*	?	?
Cc1ccc(C(=O)NNC(=O)COC(=O)c2ccccc2SCc2ccc(C#N)cc2)cc1	/	/	32%	/	/	/
Cc1nc2ccc(NC(=S)NCc3ccccc3)cc2nc1C	i	?	-27%	4%	-1%	-1%
COCC(=O)N1CCC(Oc2nccnc2N2CCc3ccccc32)C1 (stereo unspecified)	/	/	29%	/	/	/
c1cncc(CNc2cc(-c3ccoc3)ncn2)c1	/	/	?	/	/	0%
O=C(Nc1cccc(NC(=O)c2ccc(-c3cccc(Br)c3)o2)c1)c1ccco1	i	23µM*	11%	21%	?	/
CCOc1ccccc1CN(Cc1ccco1)S(=O)(=O)c1ccc(-n2cnnn2)c(OC)c1	?	?	11%	?	8.2µM*	0%[38.3 µM]
COc1cc(Cn2c3ccc(NC(=O)CCc4ccccc4)cc3c(=O)n2C)ccc1F	9.2µM*	5.8µM*	?	/	/	5%
O=C(N/N=C/c1c(O)ccc2ccccc12)c1cccc(C(F)(F)F)c1	?	i	?	4.6µM*	?	?
CCCCN(CC)CCCNC(=O)c1cc2c(=O)n(C)c3ccccc3c2n1C	16µM*	i	10%[57.4 µM]	?	11%	8%
NC(=O)CSc1ncc(-c2ccc(F)cc2)o1	/	/	-4%	/	/	/
COc1ccccc1-c1nnc(SCC(=O)Nc2ccc(N(C)C)cc2)n1-c1ccccc1	/	/	-52%	/	/	/
CCN(CCCNC(=O)C(C)C)c1ccccc1	/	/	-12%	/	/	/
O=C(CSc1nc2ccccc2o1)c1cccc(C(F)(F)F)c1	/	/	-2%	/	/	/
CCn1c(SCC(=O)c2[nH]c(C)c(C(C)=O)c2C)nnc1-c1cccs1	?	2.6µM*	-2%	1%	-1%	-2%
Cc1ccc(-c2[nH]nc(N)c2N=Nc2ccccc2C)cc1	?	?	13%	?	?	6%
CC(=O)NC1C(=O)N(CCc2ccccc2)c2ccc(Br)cc21 (stereo unspecified)	i	5.8µM*	25%	27%	2%	3%
COc1ccc(S(=O)(=O)c2cc3cc(C)ccc3oc2=O)cc1	/	/	-11%	/	/	/
O=C(NCc1ccc(Cn2cccn2)cc1)c1cn[nH]c1-c1ccccc1	/	/	-66%	/	/	/
COc1ccc(/C=N/NC(=O)CCn2cnc(-c3ccccc3)c2-c2ccccc2)cc1OC	6.5µM*	?	0%	8.2µM*	21µM*	5%
Cc1cccc(-c2nsc(SCC(=O)NCc3ccco3)n2)c1	i	21µM*	-12%	12%	-1%	3%
SMILES	KB-3-1 tox	KB-V1 cytotox	12-LOX inh	MCF10A rerep	SW480 rereplic	PINK1 expr mod
O=C(O)c1ccc(CNS(=O)(=O)c2ccc(Oc3ccccc3Cl)cc2)cc1	i	i	-2%	?	0.16µM*	1%
Cc1c(C(=O)OCC(C)C)[nH]c2c1C(=O)CC(c1cccs1)C2 (stereo unspecified)	?	?	16%	?	3.7µM*	8%
COC(=O)[C@H](CC(C)C)N(Cc1cn(Cc2ccc(C)cc2)nn1)S(=O)(=O)c1ccccc1Br	/	/	8.9µM*	/	/	/
C=CCNC(=S)NNC(=O)C1CC1	/	/	1%	/	/	/
O=S(=O)(c1cccc(Cl)c1)n1c(/C=C/c2ccccc2Cl)nc2ccccc21	/	/	?	/	/	0%
O=C(NCc1ccccc1)c1cccc(COc2cccc(Cl)c2)c1	i	i	0%	?	5%	-1%
CN(Cc1ccco1)C(=O)Cc1cccn1-c1ccc(F)cc1	/	/	-18%	/	/	/
Cc1ccc(C(C[N+](=O)[O-])c2c(-c3ccccc3O)[nH][nH]c2=O)cc1 (stereo unspecified)	?	?	40µM*	12µM*	15µM*	-2%
CC(C)(C)c1ccc(C(=O)NC(=S)Nc2ccc(N3CCOCC3)cc2)cc1	i	i	?	?	-1%	11%
O=C(NC(=S)Nc1ccc(N2CCOCC2)cc1)c1cccs1	i	i	?	7%	0%	2%
O=C(c1ccc(Cl)cc1)N1CC2(CCN(C3CCCCC3)CC2)Cc2ccccc21	/	/	-2%[6.33 µM]	/	/	/
Cc1ccc(-c2nc(N/N=C/c3ccncc3)c3ccccc3n2)cc1	?	23µM*	-1%	3%	4%	9%[38.3 µM]
COc1ccc(C(=O)NC(=S)NC(C)(C)C)cc1Br	i	i	8.9µM*	23%	2%[9.22 µM]	-1%
COc1cc(CNCc2cccnc2)ccc1OCC(=O)NC(C)(C)C	i	i	-7%	0%	-101%	2%
O=C(NC(c1ccc(F)cc1)c1ccc2ccccc2n1)C1CCN(Cc2ccc3ccccc3n2)CC1 (stereo unspecified)	?	i	16µM*	/	/	1%
COc1ccc(NC(=S)N(Cc2ccc(N(C)C)cc2)Cc2ccco2)cc1	i	i	16%	-2%	6%	0%
COc1cc(NC(=S)Nc2cccnc2)cc(OC)c1OC	i	i	45µM*	17%	-4%	-1%[38.3 µM]
N#C/C(=C\c1ccc(-c2ccc(F)cc2F)o1)c1nc2ccccc2[nH]1	i	?	-17%	/	/	22%
CCNc1ncc2nc(CCc3ccccc3)c(=O)n(Cc3ccc(F)cc3)c2n1	/	/	?	/	/	45µM*
Cc1ccccc1OCc1n(CC(=O)OC2CC(C)CCC2C(C)C)c2ccccc2[n+]1C (stereo unspecified)	?	i	?	1.8µM*!	?	-3%
